Compounds with a hit are over-represented: about 4.6% of the library has one in this group of screens.
USP7 block: human USP7 deubiquitinase inhibition; 47,000 tested, 0.3% active; Q93009; inhibition, % at 20 µM; purified USP7, Ub-rhodamine cleavage fluorescence
USP8 block: human USP8 deubiquitinase inhibition. P40818. purified USP8, Ub-rhodamine cleavage fluorescence, 30 min. inhibition, % at 20 µM. 47,000 tested, 4.2% active
UCHL1 inh: human UCHL1 deubiquitinase inhibition. P09936. purified UCHL1, Ub-rhodamine cleavage fluorescence. inhibition, % at 20 µM. 47,000 tested, 0.2% active
USP10 block: inhibitors of human USP10 deubiquitinase. purified USP10, Ub-rhodamine fluorescence, 60 min. inhibition, % at 20 µM. 47,000 tested, 1.1% active. AID 1645856
An asterisk follows results filed as active. Rule as the data show it: active = inhibition above about 30%; inactive = the rest.

SMILES	USP7 block	USP8 block	UCHL1 inh	USP10 block
CCOc1cc2c(cc1OCC)C(c1ccc(OC)cc1)N(c1ccc(OC)c(Cl)c1)C(=O)C2 (configuration not stated)	15	36*	11	-4
COc1ccc(-n2ncc3c2CCCN(C(=O)C2CCCC2)C3)cc1	-2	11	0	-2
N#Cc1c(-c2ccc(F)cc2)c2c([nH]c1=O)-c1ccccc1OC2	-7	65*	1	16
O=S(=O)(NC1CCc2ccccc21)c1ccc(-n2cnnn2)cc1 (configuration not stated)	4	11	0	6
O=C(NC1(O)C(=O)c2ccccc2C1=O)c1ccc(-c2csnn2)cc1	-45	93*	19	6
Cc1cc(C(=O)N2CCOCC2)c(C)n1-c1ccc(O)cc1	-6	94*	20	10
COc1ccc(CNC(=O)CCc2c(C)c3c(C)nn(-c4ccccc4)c3n(C)c2=O)cc1	0	-46	0	0
Cc1nc(N2CCCC2)ncc1-c1cc(=O)[nH]c(Nc2ccc(Cl)cc2Cl)n1	14	1	3	51*
Cc1cncc(C(=O)N2CCCC(c3ccnc(=O)[nH]3)C2)c1 (configuration not stated)	0	-7	-7	-5
COc1ccc(N2CCn3c(SCC(=O)Nc4cc(C)cc(C)c4)nnc32)cc1	5	50*	-1	4
Cc1cccc(-n2nnc3c(=O)n(Cc4ccc([N+](=O)[O-])cc4)cnc32)c1	0	-8	-3	6
O=C(Nc1ccc(Oc2ccccc2)nc1)C1CCN(Cc2ccc3c(c2)CCO3)CC1	-2	5	2	-1
Cc1ccc(-c2csc(-c3nnn(-c4cccc(Cl)c4)c3N)n2)cc1	-23	42*	0	1
O=C(Nc1ccccc1N1CCOCC1)Nc1cccc2ccccc12	0	27	-3	2
CC(=O)c1c(O)c2ccccc2n(Cc2ccccc2)c1=O	-34	36*	-3	-5
Cc1nn(-c2ccc(Cl)cc2)c2[nH]c(=O)c(CNc3ccccc3)cc12	5	80*	2	6
COc1ccc(N2CCN(Cc3cc(=O)oc4cc(OC)ccc34)CC2)cc1	0	-17	-1	-1
CCOc1ccc(C(=O)N2CCC(Nc3cccnc3)C2)cc1 (configuration not stated)	-15	49*	-7	-7
CCc1nnc(-c2cc(S(=O)(=O)N3CCC(C)CC3)c[nH]2)o1	-1	3	-1	4
NC(=O)c1nc(-c2ccc(OCc3ccccc3)cc2)nc2c1[nH]c(=O)n2-c1ccc2c(c1)OCO2	11	49*	0	3
Cc1ccc2c(c1)c1ncn(Cc3nc(C)no3)c(=O)c1n2CC(=O)NCc1ccccc1	-5	35*	7	30*
Cc1ccc(-c2cc(C(F)F)n3ncc(C(=O)Nc4ccc(Cl)cc4)c3n2)cc1	3	7	-1	-1
O=C(COc1ccc(Cl)cc1)Nc1cc2c3c(c1)CCN3C(=O)CC2	0	5	0	-7
COCCNC(=O)c1ncn2c1C(=O)N(C1CC1)C(C)(C(=O)NCc1ccccc1)C2 (configuration not stated)	0	4	2	4
Cc1ccc(-c2cc(-c3ccc(F)cc3)[nH]c(=O)c2C#N)cc1	9	9	1	19
SMILES	USP7 block	USP8 block	UCHL1 inh	USP10 block
Cc1nc2nc(C(c3ccccc3)c3ccccc3)[nH]n2c(=O)c1Cc1ccccc1	11	27	3	34*
C=C[C@]1(C)CC[C@]2(C)[C@@H](C1)[C@@H](O)C[C@H]1[C@]3(C)CCC[C@@]12OC3=O	0	0	-1	38*
O=C(CSc1ccncc1)N1CCCCCC1c1cc(-c2ccc(F)cc2)on1 (configuration not stated)	-12	-8	2	3
O=C(Cn1c(=O)[nH]c2c(-c3ccccc3F)c[nH]c2c1=O)NC1CCCCC1	13	34*	-2	17
COc1cccc(C(C)NC(=O)c2snc(-c3ccncc3)c2N)c1 (configuration not stated)	-2	-240	-4	-1
O=C(CCCc1nnc2c(=O)n(-c3cccc(F)c3)ccn12)NCc1ccc(F)cc1	24	48*	11	19
COc1ccccc1CNC(=O)C1c2ccccc2C(=O)N1c1ccc(F)cc1 (configuration not stated)	-8	10	5	4
COc1ccc(NC(=O)Cn2c(C)cc(=O)n3nc(-c4cccc(C)c4)nc23)cc1	22	64*	1	47*
O=C1CC(C(=O)NCCc2ccccc2)n2c(nc3ccccc32)N1 (configuration not stated)	5	43*	-1	17
O=C(CSc1nc(-c2ccccc2)c2ccccc2n1)NCc1ccc(C(=O)O)cc1	6	19	1	1
